Experimental data reported in PubChem BioAssay.
Calls of active or inactive are those of the source.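 The calls were made as follows, unless noted: active = inhibition above the screen-wide mean plus 3 SD, about 51%; inactive = the rest.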

Experiments:
[1] = reduced mouse 2C T cell binding to pMHC/ICAM-1 vesicles – MLPCN validation set, flow cytometry, LFA-1/ICAM-1 modulator project, pilot screen (AID 2523;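 active = response below a set limit, under 55% cells CD8-positive and vesicle-bound, and CD8 cells' 90th-percentile brightness under 279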;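 as to vesicle binding response: mean PE anti-B7-1 fluorescence of CD8+ cells relative to row control; 100% = QL9-loaded vesicles with DMSO vehicle in the same plate row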); conditions: 2C mouse CD8+ T cells, at 7 µM, stronger effect = lower value; double positive events: measured here: CD8+/vesicle+ event percentage
[2] = biological target: Integrin beta-1 (Homo sapiens) + Integrin alpha-4 (Homo sapiens) (UniProt P13612+P05556); test: alpha4beta1 integrin LIBS antibody binding reduction – U937 cells, HUTS-21 mAb, flow cytometry, validation set, VLA-4 allosteric modulator project, pilot screen (AID 2674;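 active = inhibition above 50%, about 3 SD of the validation set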;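 also: antibody binding induced by the VLA-4 ligand LDV present at three times its Kd; 0% = LDV ligand with antibody and no compound and 100% = antibody without LDV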); conditions: HUTS-21 LIBS mAb binding, at 6.7 µM, stronger effect = higher value, binding induced by LDV ligand
[3] = calorie-restriction mimetic ROS inhibitors, yeast – validation compound set, pilot screen (AID 2706;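 active = superoxide response below 65% of plate, a cut near 3 SD across the whole screen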;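 also: yeast exposed to compound for one week at 30 degrees C before staining; 100% = mean of all compound wells on the same plate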); conditions: S. cerevisiae aging, superoxide DHE fluorescence; at 10 µM, stronger effect = lower value
[4] = biological target: Beta-adrenergic receptor kinase 1 (Homo sapiens) (UniProt P25098); test: GRK2 binders displacing RNA aptamer, biochemical, validation, human GRK2, bead flow cytometry (AID 488806;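 active = aptamer binding inhibition above 30%, about 3 SD of noise from non-fluorescent compounds; inactive = inhibition at or below 30%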); conditions: bead-bound GRK2, FAM-aptamer displacement, at 10 µM, stronger effect = higher value
[5] = biological target: AP-2 complex subunit beta (Homo sapiens) (UniProt P63010); test: beta-arrestin/AP2 interaction blockers – biochemical, validation set, GST-AP2 beads, flow cytometry, pilot screen (AID 504541;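 active = inhibition above 54%, about 3 SD of non-fluorescent compounds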;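 also: AP2 carries R879A mutation and is captured from E. coli lysate; bead-bound FITC arrestin peptide fluorescence measuring arrestin peptide binding to AP2; 0% = DMSO wells and 100% = excess unlabeled arrestin peptide control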); conditions: FITC arrestin peptide, at 10 µM, stronger effect = higher value, AP2 beta2 appendage fragment, R879A mutant
[6] = cytosolic pH regulators acting via V-ATPase – S. cerevisiae, pHLuorin, HTS validation (AID 504600; in the data active = response above about 15%;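 also: plate controls were DMSO for no effect and reference compound for full effect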); conditions: V-ATPase proton transport, at 10 µM, stronger effect = higher value
[7] = tested on: anti-desmoglein-3 scFv antibody binding to human DSG3; test: blockers of pathogenic pemphigus antibody–desmoglein-3 binding – biochemical, validation compound set, bead-based, flow cytometry, pilot screen (AID 588368;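 active = binding below the plate cutoff, the plate median minus 3 SD, with a reading above zero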;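 also: signal is the median channel fluorescence of bead-bound GFP antibody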); conditions: Protein G beads, DSG3-Fc, scFv-GFP binding, at 10 µM, stronger effect = lower value
[8] = Nile Red efflux blockade in pump-expressing yeast – validation compound set, multiplex, phenotypic, pilot screen (AID 588506;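 active = efflux inhibition above 0.42, the validation set average plus 4 SD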;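 also: Nile Red retained in cells so higher fluorescence means more efflux inhibition; 0 = negative control wells and 1 = enniatin B 25 µM full block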); conditions: S. cerevisiae pump-expressing triplex, Nile Red efflux flow cytometry; at 10 µM; stronger effect = higher value; the pumps come from Candida albicans
[9] = biological target: ATP-binding cassette sub-family B member 6 (Homo sapiens) (UniProt Q9NP58); test: blockers of ABCB6-driven porphyrin uptake – K562-ABCB6 cells, flow cytometry, validation set, pilot screen (AID 588550); conditions: K562-ABCB6 porphyrin accumulation, 1 h, at 10 µM, stronger effect = higher value;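 also: 0% = DMSO wells and 100% = benzethonium chloride 70 µM positive control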
[10] = AML differentiation inducers, ER-HoxA9 marrow cells – cell-based, GFP/MAC1 double positive, flow cytometry, validation set, primary screen (AID 588685;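 active = differentiation response of at least 50%, scaled between solvent and reference control, from cells with both markers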;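 also: compound exposure lasts four days before antibody staining and flow analysis; 0% = DMSO wells and 100% = 5 µM fulvestrant positive control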); conditions: stronger effect = higher value, normalized: vehicle 0, fulvestrant 100

Sequence of ATP-binding cassette sub-family B member 6 (Homo sapiens) (Q9NP58 whole entry, looked up): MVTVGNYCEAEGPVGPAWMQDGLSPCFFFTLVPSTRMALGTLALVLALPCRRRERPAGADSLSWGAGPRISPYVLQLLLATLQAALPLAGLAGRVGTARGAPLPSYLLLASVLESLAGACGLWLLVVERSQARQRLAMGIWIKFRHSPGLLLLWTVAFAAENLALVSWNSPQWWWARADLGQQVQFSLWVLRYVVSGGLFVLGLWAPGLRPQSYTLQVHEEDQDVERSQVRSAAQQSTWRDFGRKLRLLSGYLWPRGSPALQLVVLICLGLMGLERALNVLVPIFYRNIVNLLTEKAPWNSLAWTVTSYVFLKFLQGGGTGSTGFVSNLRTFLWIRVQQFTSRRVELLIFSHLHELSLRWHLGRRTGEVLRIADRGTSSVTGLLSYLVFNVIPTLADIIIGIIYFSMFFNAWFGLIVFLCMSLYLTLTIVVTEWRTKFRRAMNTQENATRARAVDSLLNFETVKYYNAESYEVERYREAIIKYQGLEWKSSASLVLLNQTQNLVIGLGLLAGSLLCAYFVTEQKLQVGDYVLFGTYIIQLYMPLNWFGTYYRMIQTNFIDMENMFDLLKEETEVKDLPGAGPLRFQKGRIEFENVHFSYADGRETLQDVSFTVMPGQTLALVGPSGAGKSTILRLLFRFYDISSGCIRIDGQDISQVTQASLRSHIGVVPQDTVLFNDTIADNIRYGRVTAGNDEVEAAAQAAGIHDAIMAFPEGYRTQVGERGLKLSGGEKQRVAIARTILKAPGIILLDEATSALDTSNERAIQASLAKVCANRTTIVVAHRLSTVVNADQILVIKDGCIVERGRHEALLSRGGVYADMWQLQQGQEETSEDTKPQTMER
Sequence of Integrin beta-1 (Homo sapiens) + Integrin alpha-4 (Homo sapiens) (P05556 whole entry, looked up): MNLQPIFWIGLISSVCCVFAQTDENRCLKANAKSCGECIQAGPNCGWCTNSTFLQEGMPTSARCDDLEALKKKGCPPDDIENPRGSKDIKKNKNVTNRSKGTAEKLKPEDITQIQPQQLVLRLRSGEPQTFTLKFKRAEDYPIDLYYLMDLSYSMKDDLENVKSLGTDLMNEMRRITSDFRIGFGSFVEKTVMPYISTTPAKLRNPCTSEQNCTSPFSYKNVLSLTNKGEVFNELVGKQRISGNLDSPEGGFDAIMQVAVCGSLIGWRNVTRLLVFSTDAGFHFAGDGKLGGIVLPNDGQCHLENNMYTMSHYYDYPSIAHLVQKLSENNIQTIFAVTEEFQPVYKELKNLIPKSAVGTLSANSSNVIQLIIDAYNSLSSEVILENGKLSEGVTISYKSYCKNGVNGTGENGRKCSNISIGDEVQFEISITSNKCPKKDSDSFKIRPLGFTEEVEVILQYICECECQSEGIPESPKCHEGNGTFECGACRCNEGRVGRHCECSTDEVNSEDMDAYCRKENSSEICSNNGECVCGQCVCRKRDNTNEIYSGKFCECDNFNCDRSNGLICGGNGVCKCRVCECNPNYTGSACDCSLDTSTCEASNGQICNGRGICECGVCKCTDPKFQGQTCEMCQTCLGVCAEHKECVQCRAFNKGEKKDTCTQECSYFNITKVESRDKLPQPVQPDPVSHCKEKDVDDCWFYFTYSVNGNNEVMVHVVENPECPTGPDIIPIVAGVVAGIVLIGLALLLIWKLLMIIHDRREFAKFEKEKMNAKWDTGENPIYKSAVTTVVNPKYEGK
Sequence of Integrin beta-1 (Homo sapiens) + Integrin alpha-4 (Homo sapiens) (P13612 whole entry, looked up): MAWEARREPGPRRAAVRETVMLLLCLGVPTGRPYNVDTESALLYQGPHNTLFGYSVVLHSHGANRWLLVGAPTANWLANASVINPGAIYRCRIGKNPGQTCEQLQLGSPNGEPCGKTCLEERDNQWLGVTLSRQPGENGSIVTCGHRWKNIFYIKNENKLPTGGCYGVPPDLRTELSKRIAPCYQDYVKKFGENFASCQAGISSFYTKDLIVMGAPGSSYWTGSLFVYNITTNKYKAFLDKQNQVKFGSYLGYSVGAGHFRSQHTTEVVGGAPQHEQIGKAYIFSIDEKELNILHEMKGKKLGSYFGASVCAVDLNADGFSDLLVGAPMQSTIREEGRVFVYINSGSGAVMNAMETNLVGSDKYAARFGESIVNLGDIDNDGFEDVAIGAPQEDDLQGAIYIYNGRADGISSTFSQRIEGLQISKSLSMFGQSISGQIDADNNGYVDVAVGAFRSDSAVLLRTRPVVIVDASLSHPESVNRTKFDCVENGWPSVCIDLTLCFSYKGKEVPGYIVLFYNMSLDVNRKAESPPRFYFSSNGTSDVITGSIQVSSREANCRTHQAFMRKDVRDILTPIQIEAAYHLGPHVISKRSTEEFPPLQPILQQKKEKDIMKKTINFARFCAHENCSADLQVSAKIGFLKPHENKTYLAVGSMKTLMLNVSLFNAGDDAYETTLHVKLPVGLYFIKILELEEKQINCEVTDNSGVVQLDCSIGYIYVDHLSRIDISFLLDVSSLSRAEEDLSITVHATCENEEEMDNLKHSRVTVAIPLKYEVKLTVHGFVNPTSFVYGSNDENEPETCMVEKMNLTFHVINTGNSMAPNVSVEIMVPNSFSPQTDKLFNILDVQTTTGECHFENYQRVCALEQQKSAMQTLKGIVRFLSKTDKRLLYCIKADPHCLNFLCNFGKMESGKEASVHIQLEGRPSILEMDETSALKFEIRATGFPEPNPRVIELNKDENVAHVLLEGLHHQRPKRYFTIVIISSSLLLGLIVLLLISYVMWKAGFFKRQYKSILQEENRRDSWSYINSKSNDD
Sequence of AP-2 complex subunit beta (Homo sapiens) (P63010 whole entry, looked up, the tested form may be a part, one chain of several): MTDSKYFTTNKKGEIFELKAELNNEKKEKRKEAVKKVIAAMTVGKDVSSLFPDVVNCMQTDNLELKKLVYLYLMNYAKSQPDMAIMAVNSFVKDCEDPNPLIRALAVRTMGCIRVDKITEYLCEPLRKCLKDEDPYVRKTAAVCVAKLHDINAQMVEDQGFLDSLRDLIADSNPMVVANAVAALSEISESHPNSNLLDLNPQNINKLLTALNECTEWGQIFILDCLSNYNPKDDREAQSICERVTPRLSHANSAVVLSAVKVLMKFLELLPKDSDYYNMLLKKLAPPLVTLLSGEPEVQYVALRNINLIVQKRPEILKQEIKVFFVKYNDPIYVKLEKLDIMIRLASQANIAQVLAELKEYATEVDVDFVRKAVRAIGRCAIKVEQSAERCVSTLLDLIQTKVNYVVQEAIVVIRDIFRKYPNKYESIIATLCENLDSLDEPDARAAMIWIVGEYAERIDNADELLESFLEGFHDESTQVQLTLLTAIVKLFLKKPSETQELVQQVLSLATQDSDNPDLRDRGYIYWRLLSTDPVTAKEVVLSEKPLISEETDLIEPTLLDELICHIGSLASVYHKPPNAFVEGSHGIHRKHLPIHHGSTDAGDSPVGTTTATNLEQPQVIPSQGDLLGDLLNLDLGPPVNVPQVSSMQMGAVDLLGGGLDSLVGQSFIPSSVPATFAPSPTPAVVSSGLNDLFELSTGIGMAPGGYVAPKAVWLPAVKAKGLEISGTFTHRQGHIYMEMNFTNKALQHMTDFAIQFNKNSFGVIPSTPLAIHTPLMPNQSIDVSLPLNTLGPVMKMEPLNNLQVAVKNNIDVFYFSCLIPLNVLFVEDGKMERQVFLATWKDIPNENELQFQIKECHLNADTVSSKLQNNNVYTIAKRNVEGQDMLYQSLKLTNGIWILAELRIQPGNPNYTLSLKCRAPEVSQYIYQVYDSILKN
Sequence of Beta-adrenergic receptor kinase 1 (Homo sapiens) (P25098 whole entry, looked up): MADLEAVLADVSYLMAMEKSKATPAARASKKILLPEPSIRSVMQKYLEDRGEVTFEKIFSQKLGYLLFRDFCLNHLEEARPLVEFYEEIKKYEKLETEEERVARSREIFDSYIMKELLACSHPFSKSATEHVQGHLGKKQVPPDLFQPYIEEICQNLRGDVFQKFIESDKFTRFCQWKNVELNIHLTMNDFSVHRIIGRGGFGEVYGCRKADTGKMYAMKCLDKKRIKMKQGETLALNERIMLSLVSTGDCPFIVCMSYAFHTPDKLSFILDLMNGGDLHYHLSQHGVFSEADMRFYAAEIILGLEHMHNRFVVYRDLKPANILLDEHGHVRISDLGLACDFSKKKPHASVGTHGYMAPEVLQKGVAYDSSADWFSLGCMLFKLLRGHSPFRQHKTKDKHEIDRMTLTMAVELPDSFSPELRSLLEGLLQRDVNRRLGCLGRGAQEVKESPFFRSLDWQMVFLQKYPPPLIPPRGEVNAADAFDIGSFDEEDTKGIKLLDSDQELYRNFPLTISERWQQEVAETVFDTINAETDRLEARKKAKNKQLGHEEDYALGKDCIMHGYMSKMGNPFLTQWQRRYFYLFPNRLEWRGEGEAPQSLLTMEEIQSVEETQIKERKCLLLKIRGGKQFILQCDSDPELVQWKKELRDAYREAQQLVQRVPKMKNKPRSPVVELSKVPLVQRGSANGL

CC(=O)N=c1sc(S(N)(=O)=O)nn1C
double positive events [1]: 48.1%
vesicle binding response [1]: 166% (inactive)
inhibition [2]: -9.57% (inactive)
superoxide response (% of plate) [3]: 97% (inactive)
aptamer binding inhibition [4]: 4% (inactive)
inhibition [5]: -6.47% (inactive)
response [6]: -25.8% (inactive)
binding (% of control) [7]: 99.6% (inactive)
efflux inhibition (fraction of control) [8]: -0.01 (inactive)
inhibition [9]: 8% (inactive)
differentiation response [10]: 11.1% (inactive)

COc1ccc(-c2c(C)c3ccc(OCC(C)=O)cc3oc2=O)cc1
double positive events [1]: 46.6%
vesicle binding response [1]: 128% (inactive)
inhibition [2]: 3.49% (inactive)
superoxide response (% of plate) [3]: 113% (inactive)
aptamer binding inhibition [4]: 6% (inactive)
inhibition [5]: -9.08% (inactive)
response [6]: -2.13% (inactive)
binding (% of control) [7]: 103% (inactive)
efflux inhibition (fraction of control) [8]: -0.05 (inactive)
inhibition [9]: 9% (inactive)
differentiation response [10]: 3.03% (inactive)

C(=C/c1nccc2c1[nH]c1ccccc12)/c1ccc2c(c1)OCO2
double positive events [1]: 58.5%
vesicle binding response [1]: 170% (inactive)
inhibition [2]: -239% (inactive)
superoxide response (% of plate) [3]: 93.4% (inactive)
aptamer binding inhibition [4]: -1% (inactive)
inhibition [5]: 23.3% (inactive)
response [6]: 1.54% (inactive)
binding (% of control) [7]: 144% (inactive)
efflux inhibition (fraction of control) [8]: -0.35 (inactive)
inhibition [9]: 8% (inactive)
differentiation response [10]: -18% (inactive)

C[C@@H]1C[C@H]2[C@@H]3C[C@H](F)C4=CC(=O)C=C[C@]4(C)[C@@]3(F)[C@@H](O)C[C@]2(C)[C@@]1(O)C(=O)CO
double positive events [1]: 55%
vesicle binding response [1]: 206% (inactive)
inhibition [2]: 2.56% (inactive)
superoxide response (% of plate) [3]: 92.5% (inactive)
aptamer binding inhibition [4]: 2% (inactive)
inhibition [5]: -9.58% (inactive)
response [6]: 10.1% (inactive)
binding (% of control) [7]: 103% (inactive)
efflux inhibition (fraction of control) [8]: -0.09 (inactive)
inhibition [9]: 9% (inactive)
differentiation response [10]: -1.82% (inactive)

COc1cc2cc(C(=O)O)n(C)c2c(OC)c1OC
double positive events [1]: 54.5%
vesicle binding response [1]: 184% (inactive)
inhibition [2]: 5.36% (inactive)
superoxide response (% of plate) [3]: 103% (inactive)
aptamer binding inhibition [4]: -6% (inactive)
inhibition [5]: 17.7% (inactive)
response [6]: -19.4% (inactive)
binding (% of control) [7]: 106% (inactive)
efflux inhibition (fraction of control) [8]: -0.01 (inactive)
inhibition [9]: 2% (inactive)
differentiation response [10]: -3.43% (inactive)

CC(=Nc1ccccc1)C1=C(O)CCCC1=O
double positive events [1]: 61.6%
vesicle binding response [1]: 312% (inactive)
inhibition [2]: 13.8% (inactive)
superoxide response (% of plate) [3]: 104% (inactive)
aptamer binding inhibition [4]: 1% (inactive)
inhibition [5]: -9.14% (inactive)
response [6]: 8.27% (inactive)
binding (% of control) [7]: 97.7% (inactive)
efflux inhibition (fraction of control) [8]: -0.24 (inactive)
inhibition [9]: 0% (inactive)
differentiation response [10]: -21.2% (inactive)

Cc1ncc(C(=O)O)c(C(=O)O)c1N
double positive events [1]: 52.2%
vesicle binding response [1]: 184% (inactive)
inhibition [2]: 4.42% (inactive)
superoxide response (% of plate) [3]: 110% (inactive)
aptamer binding inhibition [4]: 2% (inactive)
inhibition [5]: -2.62% (inactive)
response [6]: -3.73% (inactive)
binding (% of control) [7]: 100% (inactive)
efflux inhibition (fraction of control) [8]: -0.09 (inactive)
inhibition [9]: 8% (inactive)
differentiation response [10]: -14.7% (inactive)

Nc1ncnc2c1ncn2C1OC(CO)C(O)C1O (centres undefined)
double positive events [1]: 48.3%
vesicle binding response [1]: 175% (inactive)
inhibition [2]: -6.77% (inactive)
superoxide response (% of plate) [3]: 102% (inactive)
aptamer binding inhibition [4]: 3% (inactive)
inhibition [5]: -4.3% (inactive)
response [6]: 0.12% (inactive)
binding (% of control) [7]: 110% (inactive)
efflux inhibition (fraction of control) [8]: -0.01 (inactive)
inhibition [9]: 5% (inactive)
differentiation response [10]: -18% (inactive)

Cc1cc(=O)oc(C)c1C(=O)NCCC(C)C
double positive events [1]: 53.1%
vesicle binding response [1]: 150% (inactive)
inhibition [2]: -1.17% (inactive)
superoxide response (% of plate) [3]: 87.3% (inactive)
aptamer binding inhibition [4]: 0% (inactive)
inhibition [5]: -9.02% (inactive)
response [6]: 7.71% (inactive)
binding (% of control) [7]: 102% (inactive)
efflux inhibition (fraction of control) [8]: 0.37 (inactive)
inhibition [9]: 15% (inactive)
differentiation response [10]: 32.1% (inactive)

C[C@]12CCC(=O)C=C1CC[C@@H]1[C@@H]2CC[C@@]2(C)[C@H]1CC[C@]2(O)C(=O)CO
double positive events [1]: 54.2%
vesicle binding response [1]: 143% (inactive)
inhibition [2]: 5.36% (inactive)
superoxide response (% of plate) [3]: 96.8% (inactive)
aptamer binding inhibition [4]: 4% (inactive)
inhibition [5]: -3.62% (inactive)
response [6]: 1.37% (inactive)
binding (% of control) [7]: 96.2% (inactive)
efflux inhibition (fraction of control) [8]: -0.31 (inactive)
inhibition [9]: 4% (inactive)
differentiation response [10]: -3.43% (inactive)

CC1(C)Cc2nc3oc4c(NCc5ccccc5)ncnc4c3cc2CO1
double positive events [1]: 49.8%
vesicle binding response [1]: 183% (inactive)
inhibition [2]: 4.42% (inactive)
superoxide response (% of plate) [3]: 95.3% (inactive)
aptamer binding inhibition [4]: -2% (inactive)
inhibition [5]: -8.27% (inactive)
response [6]: -4.11% (inactive)
binding (% of control) [7]: 105% (inactive)
efflux inhibition (fraction of control) [8]: -0.2 (inactive)
inhibition [9]: 5% (inactive)
differentiation response [10]: 0% (inactive)

N=c1ccn(CC(=O)NC(N)=O)c2ccccc12
double positive events [1]: 55.8%
vesicle binding response [1]: 241% (inactive)
inhibition [2]: 12.8% (inactive)
superoxide response (% of plate) [3]: 99.5% (inactive)
aptamer binding inhibition [4]: 4% (inactive)
inhibition [5]: 8.55% (inactive)
response [6]: 14.2% (inactive)
binding (% of control) [7]: 95.7% (inactive)
efflux inhibition (fraction of control) [8]: -0.09 (inactive)
inhibition [9]: -15% (inactive)
differentiation response [10]: -3.43% (inactive)

CN(C)CCN(Cc1cccs1)c1ccccn1
double positive events [1]: 52.7%
vesicle binding response [1]: 165% (inactive)
inhibition [2]: 13.8% (inactive)
superoxide response (% of plate) [3]: 113% (inactive)
aptamer binding inhibition [4]: 2% (inactive)
inhibition [5]: -17.1% (inactive)
response [6]: 8.75% (inactive)
binding (% of control) [7]: 101% (inactive)
efflux inhibition (fraction of control) [8]: 0.18 (inactive)
inhibition [9]: 8% (inactive)
differentiation response [10]: -21.2% (inactive)

Cc1c(CCOC(=O)CC23CC4CC(CC(C)(C4)C2)C3)sc[n+]1Cc1ccc([N+](=O)[O-])cc1
double positive events [1]: 59%
vesicle binding response [1]: 208% (inactive)
inhibition [2]: 8.15% (inactive)
superoxide response (% of plate) [3]: 98.4% (inactive)
aptamer binding inhibition [4]: -9% (inactive)
inhibition [5]: -6.04% (inactive)
response [6]: 3.23% (inactive)
binding (% of control) [7]: 108% (inactive)
efflux inhibition (fraction of control) [8]: 1.81 (active)
inhibition [9]: 6% (inactive)
differentiation response [10]: 0% (inactive)
